# MCL1 BIM primary: inhibitors of MCL1 binding to BIM-BH3, primary screen, biochemical, fluorescence polarization | GST-MCL1 / FITC-Bim-BH3 fluorescence polarization | 0.68% of 320,000 active | inhibition, % at 10.9 µM | Induced myeloid leukemia cell differentiation protein Mcl-1 (Homo sapiens), Q07820;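 active means inhibition above the mean inhibition of all tested compounds plus 3 SD, set per campaign, cut at about 40% in these data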;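 further: 0% = DMSO wells and 100% = unlabeled Bim-BH3 peptide control; higher means more loss of mP so more displacement of Bim peptide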
# Target sequence (Q07820 whole entry, looked up): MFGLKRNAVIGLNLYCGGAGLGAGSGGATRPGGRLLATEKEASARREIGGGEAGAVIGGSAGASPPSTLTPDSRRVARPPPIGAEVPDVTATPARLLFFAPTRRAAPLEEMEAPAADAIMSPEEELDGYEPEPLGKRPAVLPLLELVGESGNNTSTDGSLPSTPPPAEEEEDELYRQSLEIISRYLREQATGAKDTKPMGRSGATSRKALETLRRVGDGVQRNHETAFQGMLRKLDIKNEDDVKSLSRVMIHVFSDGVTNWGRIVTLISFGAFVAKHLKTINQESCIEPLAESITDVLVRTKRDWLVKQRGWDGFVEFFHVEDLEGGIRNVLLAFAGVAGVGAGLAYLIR
# Mcl-1 Bim block: inhibitors of Bim peptide binding to Mcl-1, primary screen, biochemical, bead-based flow cytometry, multiplex. 0.1% of 190,000 active. AID 1009, 2008. Bim peptide-Mcl-1 binding. inhibition, % at 10 µM; in the data active means inhibition above about 40%;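 further: 0% = no compound tracer wells and 100% = peptide blocker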
# Mcl1 Noxa PPI: Mcl-1/Noxa binding inhibitors, primary screen, biochemical, TR-FRET, 1536-well | Induced myeloid leukemia cell differentiation protein Mcl-1 (Homo sapiens), Q07820 | TR-FRET Mcl-1/Noxa peptide binding, 2 h | inhibition, % at 21.7 µM | 1.5% of 220,000 active;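 active means compounds that cut the protein-peptide binding signal by more than 50% relative to plate controls in a single-dose test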;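 further: His-tagged Mcl-1 with rhodamine Noxa BH3 peptide and terbium anti-His antibody; 0% = Mcl-1 plus Noxa peptide wells and 100% = peptide-only wells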
# Mcl1 Bid PPI: Mcl-1/Bid binding inhibitors, primary screen, biochemical, TR-FRET, 1536-well. inhibition, % at 21.7 µM. AID 1021, 2008. 0.97% of 220,000 active. TR-FRET Mcl-1/Bid-Dy647 peptide binding;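 active means compounds that cut the binding signal by more than half at the single screening dose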;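 further: His-tagged Mcl-1 with europium anti-His antibody binding Bid BH3 peptide; 0% = Mcl-1 plus peptide wells and 100% = peptide-only wells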
# GLD-1 RNA inh: GLD-1/TGE RNA complex disruptors, primary screen, biochemical, fluorescence polarization. inhibition, % at 5.96 µM. purified GLD-1 + fluorescein TGE RNA. Female germline-specific tumor suppressor gld-1 (Caenorhabditis elegans), Q17339. 0.44% of 320,000 active. AID 2280, 2010;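 active means percent inhibition above a per-plate cutoff, the plate mean of test compounds plus 3 SD, cut at about 30% in these data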;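 further: 0% = DMSO wells with GLD-1 and probe and 100% = wells lacking GLD-1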
# BCLXL inh: inhibitors of human Bcl-xL, primary screen, biochemical, fluorescence polarization, HTS | 0.7% of 320,000 active | GST-Bcl-xL / FITC-Bim BH3 peptide fluorescence polarization | inhibition, % at 10.9 µM | AID 2129, 2009;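 active means inhibition above the mean of all tested compounds plus 3 SD, cutoff set per campaign, cut at about 30% in these data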;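 further: 0% = DMSO wells and 100% = unlabeled Bim-BH3 peptide competitor; inhibitors lower millipolarization by displacing the labeled peptide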
# Bcl-xL conf: Bcl-xL inhibitors blocking Bim BH3 binding, confirmation, counter-screen for MCL1 inhibitor project, biochemical, fluorescence polarization | shares compounds with MCL1 BIM primary | GST-Bcl-xL / FITC-Bim BH3 peptide FP binding | inhibition, % at 10.9 µM | 54% of 1,700 active;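 active means inhibition above a cutoff equal to the mean inhibition of all tested compounds plus 3 SD, cut at about 30% in these data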;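 further: 0% = DMSO wells and 100% = unlabeled Bim BH3 control peptide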
# MCL1 BIM confirm: inhibitors of MCL1 binding to BIM-BH3, confirmation, biochemical, fluorescence polarization, triplicate. shares compounds with MCL1 BIM primary. GST-MCL1 / FITC-Bim-BH3 fluorescence polarization. inhibition, % at 10.9 µM. 61% of 1,700 active. AID 2168, 2009;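 active means inhibition above the average of all tested compounds plus 3 SD, cut at about 40% in these data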;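 further: 0% = DMSO wells and 100% = unlabeled Bim-BH3 control peptide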
# The depositor's hits bear a star; . = no result shown; + = active, no number. An excerpt weighted towards active compounds, which were near 2.3% of everything screened.
SMILES,MCL1 BIM primary,Mcl-1 Bim block,Mcl1 Noxa PPI,Mcl1 Bid PPI,GLD-1 RNA inh,BCLXL inh,Bcl-xL conf,MCL1 BIM confirm
CCCCN1CN(Cc2ccccc2)CNC1=S,10,-3,5,-40,-1,2,.,.
COc1ccc(NC(=O)CN(C)CC(=O)NCC(=O)Nc2ccc(F)cc2)cc1,3,.,.,.,0,1,.,.
COCC(=O)N1CCC(n2nccc2NC(=O)c2ccccc2OC)CC1,13,.,.,.,0,7,.,.
O=C(CNC(=O)c1ccccc1)OC(C(=O)Nc1cc(C(F)(F)F)ccc1Cl)c1ccccc1 (stereo unspecified),-3,-4,13,-14,0,2,.,.
COc1ccc2nc(-n3c(O)c(C4=c5ccccc5=NC4=O)[nH]c3=S)sc2c1,68*,-9,92*,99*,2,15,33*,92*
CC(N=Cc1cccc(O)c1O)c1ccccc1 (stereo unspecified),66*,-9,52*,-10,15,33*,32*,71*
CCNC(=O)COC(=O)c1cc(-c2ccco2)nc2ccccc12,50*,.,81*,-40,22,29,29,76*
CCOC(=O)c1c(/N=C/c2cccc([N+](=O)[O-])c2O)sc(C)c1C,55*,-1,27,-16,21,45*,16,22
CCN(CC)CCCNC(=O)/C(=C\c1cccn1C)NC(=O)c1cccs1,7,-7,18,-66,1,1,.,.
O=C(Cn1c2c(c(-c3ccccc3Cl)cc1=O)CCC2)NCC1CCCO1 (stereo unspecified),5,.,10,-11,2,4,.,.
CC1CCC(NC(=O)CCCn2sc3ccccc3c2=O)CC1 (stereo unspecified),0,.,.,.,-5,4,.,.
COc1ccc(Cl)cc1C(=O)NNC(=O)CSc1nnc2ccccn12,40*,0,4,-22,-8,5,1,20
CC(=O)c1c(C)[nH]c(C(=O)CSc2nc3ccccc3c(=O)n2CCCO)c1C,-3,-1,25,-9,2,-10,.,.
COc1ccc(-n2cccc2/C=C2\C(=N)N3N=C(c4ccco4)SC3=NC2=O)cc1,66*,2,87*,81*,0,7,28,81*
Cc1ccc2c(c1)Sc1c(ccc3ccccc13)N2,71*,.,40,-19,-3,67*,80*,104*
COc1c(O)cccc1[C@H](O)C1CCN(CCc2ccc(F)cc2)CC1,56*,.,.,.,66*,50*,56*,60*
CCS(=O)(=O)NCc1ccc2[nH]c3c(c2c1)CCCC3,73*,-3,3,-40,40*,59*,49*,70*
O=C(NNS(=O)(=O)c1ccc(F)cc1)C1CCN(S(=O)(=O)c2ccccc2)CC1,4,-2,1,-1,-2,3,.,.

# Screening results from PubChem BioAssay.
